The values that follow come from PubChem BioAssay (NCI).

Common to all, as to test: NCI-60 one-dose screen, 48 h (100 = growth as untreated, 0 = no growth, -100 = all killed)
For one assay, the system named is NCI-H23 lung. Particulars: 10 µM unless noted.
Another assay concerns NCI-H226 lung. The settings on record: 10 µM unless noted.
The test system of another assay is NCI-H322M lung. The settings on record: 10 µM unless noted.
For another assay, the system named is NCI-H460 lung. The settings on record: 10 µM unless noted.
The subject of a further assay is NCI-H522 lung. Particulars: 10 µM.
Another assay relates to A549/ATCC NSCLC. Particulars: 10 µM unless noted.
The next assay relates to 786-0 renal. Particulars: 10 µM unless noted.
A further assay concerns COLO 205 colon. The settings on record: 10 µM unless noted.
Another assay deals with DU-145 prostate. The settings on record: 10 µM unless noted.
Another assay deals with K-562 leukemia. Particulars: 10 µM unless noted.
Another assay concerns MALME-3M melanoma. The settings on record: 10 µM unless noted.
For the next assay, the system named is MDA-MB-231 breast. Particulars: 10 µM unless noted.
A further assay has as its system RXF 393 renal. Particulars: 10 µM unless noted.
The subject of a further assay is SF-268 CNS. Particulars: 10 µM unless noted.
A further assay relates to SF-295 CNS. Particulars: 10 µM unless noted.
For another assay, the system named is SF-539 CNS. Particulars: 10 µM unless noted.
A further assay relates to UACC-257 melanoma. The settings on record: 10 µM unless noted.
Another assay concerns HOP-92 NSCLC. Particulars: 10 µM.
Another assay concerns M14 melanoma. Particulars: 10 µM unless noted.

The panel holds about 83,000 compounds, 20% with a hit somewhere; the sample as a whole holds those more often.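 Method: cells in 96-well plates; compound added at one concentration; 48 h incubation; percent growth measured; values under 10 scored active.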 Values without a mark were called inactive. Active and inactive are the calls of the source.

With `CCCC(CCC)Oc1ccc(CCCC2=C(O)c3ccccc3C(=O)C2=O)cc1`, the growth in the assay on NCI-H23 lung is 26.9%; in the assay with NCI-H226 lung, 32.6%; in the assay on NCI-H322M lung, -1.08% (active); in the assay with NCI-H460 lung, 9.9% (active); in the assay with NCI-H522 lung, 30.2%; in the assay with A549/ATCC NSCLC, 32.1%. The growth is 42.2% with 786-0 renal; 43.9% in the assay on COLO 205 colon; 33.4% with DU-145 prostate; 23% with K-562 leukemia; 57% with MALME-3M melanoma; 54.6% in the assay on MDA-MB-231 breast. The growth with RXF 393 renal was 58.7%; in the assay on SF-268 CNS, 45.3%; with SF-295 CNS, 28.2%; in the assay with SF-539 CNS, 23.1%; with UACC-257 melanoma it was 40.5%.

Regarding `Cn1cnc2nc[nH]c2c1=S`, the growth was 98.7% with NCI-H23 lung; 98.2% with NCI-H226 lung; 101% in the assay on NCI-H322M lung; 108% in the assay on NCI-H460 lung; 75.2% in the assay with HOP-92 NSCLC; 86.5% in the assay on NCI-H522 lung. Besides, the growth in the assay with 786-0 renal was 101%; in the assay with COLO 205 colon, 116%; with DU-145 prostate it was 112%; in the assay on K-562 leukemia, 103%; in the assay with MALME-3M melanoma, 98.8%; in the assay with MDA-MB-231 breast it was 96.3%. Also, the growth with RXF 393 renal is 110%; in the assay with SF-268 CNS it was 107%; in the assay with SF-295 CNS, 99.4%; in the assay with SF-539 CNS, 110%; in the assay with UACC-257 melanoma it was 96.5%; in the assay with M14 melanoma it was 105%.

For the compound `COC1=CC(c2ccc[nH]2)=N/C1=C\c1[nH]c(C)c(C(=O)CCCCC(=O)NC(C)(C)C)c1C`, the growth is 40.6% with NCI-H23 lung; 37.3% with NCI-H226 lung; 45.7% with NCI-H322M lung; 5.36% (active) in the assay on NCI-H460 lung; 3% (active) with HOP-92 NSCLC; -28.1% (active) in the assay on NCI-H522 lung. Further, the growth is 11.4% in the assay with A549/ATCC NSCLC; 44.4% in the assay on COLO 205 colon; 51.5% in the assay with DU-145 prostate; 53.5% with K-562 leukemia; 48.7% in the assay on MALME-3M melanoma; -19.2% (active) with MDA-MB-231 breast. The growth in the assay on RXF 393 renal is -47.1% (active); with SF-268 CNS it was 60.2%; in the assay on SF-295 CNS, 24%; in the assay with SF-539 CNS it was 63.1%; in the assay with UACC-257 melanoma it was 75.7%.

As for `Cc1ccc2c(O)c(O)cc(NC(C)CCCN)c2n1` (centres undefined), the growth is 20.7% with NCI-H23 lung; 111% with NCI-H226 lung; 26% in the assay on NCI-H322M lung; 107% with NCI-H460 lung; 22.3% with NCI-H522 lung; 84.6% in the assay with A549/ATCC NSCLC. Besides, the growth is 95.8% in the assay on 786-0 renal; 32.7% in the assay on COLO 205 colon; 74.5% in the assay with DU-145 prostate; 42.1% in the assay on K-562 leukemia; 81.6% in the assay with MALME-3M melanoma; 57.2% in the assay with MDA-MB-231 breast. For the same compound, the growth is 93.3% in the assay on RXF 393 renal; 92.2% in the assay on SF-268 CNS; 90.6% in the assay on SF-295 CNS; 14.6% with SF-539 CNS; 98.4% in the assay on UACC-257 melanoma.

Turning to `Cc1[nH]n(C(=S)Nc2nc3cc(Cl)c(F)cc3s2)c(=O)c1N=Nc1ccc(F)c(Cl)c1`, the growth with NCI-H23 lung is 97.4%; with NCI-H226 lung, 95.7%; in the assay with NCI-H322M lung, 119%; in the assay on NCI-H460 lung, 106%; in the assay on HOP-92 NSCLC it was 71.2%; in the assay with NCI-H522 lung, 123%. The growth in the assay on A549/ATCC NSCLC is 40.1%; in the assay with COLO 205 colon it was 109%; with DU-145 prostate, 154%; in the assay with K-562 leukemia it was 89.5%; with MALME-3M melanoma it was 139%; with MDA-MB-231 breast, 93.5%. In addition, the growth in the assay on SF-268 CNS was 90%; with SF-539 CNS it was 108%; in the assay on UACC-257 melanoma it was -34.2% (active); with M14 melanoma, 114%.

In the case of `O=C1Nc2ccccc2/C1=C/c1cn(CC(O)Cn2cc(/C=C3\C(=O)Nc4ccccc43)c3ccccc32)c2ccccc12` (centres undefined), the growth with NCI-H23 lung is -67.3% (active); in the assay with NCI-H226 lung, -74.9% (active); with NCI-H322M lung it was -39.1% (active); in the assay on NCI-H460 lung, -65.1% (active); with HOP-92 NSCLC it was -73.9% (active); in the assay on NCI-H522 lung, -17.4% (active). For the same compound, the growth was -11.6% (active) in the assay on A549/ATCC NSCLC; -70.9% (active) in the assay with 786-0 renal; -90.5% (active) in the assay on DU-145 prostate; -16.7% (active) in the assay with K-562 leukemia; -76.1% (active) in the assay with MALME-3M melanoma; -79.9% (active) in the assay on MDA-MB-231 breast. Further, the growth in the assay with RXF 393 renal was -90.8% (active); in the assay on SF-268 CNS it was -62% (active); with SF-295 CNS it was -84.7% (active); in the assay with SF-539 CNS it was -77.7% (active); in the assay on UACC-257 melanoma, -50.9% (active); in the assay on M14 melanoma it was -81.4% (active).

Take `COc1cc2ncnc(-n3ncc4cc(NC(=O)Nc5ccc(Cl)c(C)c5)ccc43)c2cc1OC`: the growth with NCI-H23 lung was 95.5%; with NCI-H226 lung it was 85.9%; with NCI-H322M lung, 88.7%; in the assay on NCI-H460 lung, 102%; with HOP-92 NSCLC, 93.7%; in the assay with NCI-H522 lung, 86.9%. In addition, the growth in the assay on A549/ATCC NSCLC is 99.9%; in the assay on 786-0 renal, 77.5%; with DU-145 prostate it was 101%; with K-562 leukemia, 90.5%; in the assay with MALME-3M melanoma, 82.8%; in the assay with MDA-MB-231 breast it was 98.9%. The growth in the assay with RXF 393 renal was 99.4%; in the assay on SF-268 CNS, 102%; with SF-295 CNS it was 96.9%; in the assay on SF-539 CNS it was 59.7%; in the assay with UACC-257 melanoma, 102%; in the assay on M14 melanoma, 79.3%.

Turning to `Cc1ccc(S(=O)(=O)N/N=C2\CC3CCC2C3)cc1` (centres undefined), the growth with NCI-H23 lung was 117%; in the assay with NCI-H226 lung it was 96.8%; with NCI-H322M lung, 99.3%; with NCI-H460 lung it was 107%; in the assay with NCI-H522 lung, 96.7%; in the assay with A549/ATCC NSCLC, 105%. Also, the growth with 786-0 renal was 100%; in the assay with COLO 205 colon, 113%; with DU-145 prostate, 114%; in the assay with K-562 leukemia, 103%; in the assay on MALME-3M melanoma, 102%; in the assay with MDA-MB-231 breast, 111%. For the same compound, the growth in the assay with RXF 393 renal was 112%; in the assay on SF-268 CNS, 113%; in the assay on SF-295 CNS it was 86.6%; in the assay on SF-539 CNS it was 97.6%; in the assay on UACC-257 melanoma, 114%; with M14 melanoma, 104%.
